The structures appear in SMILES notation. ± gives the uncertainty stated by the source.
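Note: viable cell number estimated from Alamar Blue fluorescence read at 560/90, part of a single-dose primary screen of an FDA-approved drug library.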

The assay deals with U87. Put plainly: cell viability relative to vehicle control; higher = less growth inhibition (less active). The following applies: 10 µM; 72 h.
With `COc1cc2c(cc1OC)[C@@]13CCN4CC5=CCO[C@H]6CC(=O)N2[C@H]1[C@H]6[C@H]5C[C@H]43` [Brucine], the cell viability amounted to 107 ± 1.1%.

For `COc1ccc2[nH]cc(C3=CCNCC3)c2c1`, the cell viability is 105 ± 2.3%.

Regarding `O=C1CN=C(c2ccccc2)c2cc([N+](=O)[O-])ccc2N1` [Nitrazepam], the cell viability was found to be 103.3 ± 0.55%.

The values are drawn from the supplement of paper PMC3898565.
